# From PubChem
# A549 tox – kills or reduces viability of A549 cells in Nrf2 counter-screen. AID 504648. hit rate 0.16% among 390,000. Potency, µM (highest dose often 46 µM), for inactives: at the top dose activity change, negative = cytotoxicity, usual class: inhibitors. A549 ARE-Fluc cells, CellTiter-Fluor viability, 18-24 h; further: on the % scale 0 is the no-effect control and ±100 the full control effect
#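 Cytotoxicity counterscreen: CellTiter-Fluor fluorescence was measured in A549 ARE_Fluc cells after 18-24 h of compound exposure in a concentration series. The subsequent BugLite luminescent read reports ARE-luciferase activity.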
# Nrf2 ARE act – Nrf2 pathway activation. AREc32 ARE-luciferase reporter (MCF7-derived line), luminescence, 24 h. Potency, µM (top dose mostly 46.1 µM), for inactives: at the top dose activation, hits mostly activators. hit rate 0.31% among 410,000. AID 624171; further: % of control where 0% means no effect; nearly all actives have a fitted effect of over 65% in size
#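 AREc32 cells carrying an ARE-driven firefly luciferase, 1000 cells/well in OPTI-MEM with 5% FBS, dosed after overnight attachment and incubated 24 hr at 37 deg C. Steady-Glo luminescence read after 30 min at RT.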
# ELG1 DNA repair – blocks ELG1-dependent DNA repair in HEK293T cells | hit rate 2.3% among 330,000 | Potency, µM (highest dose often 46.1 µM), inactives show at the top dose activity change, negative = inhibition, actives largely listed as inhibitors | HEK293T ELG1-luciferase reporter, luminescence, 16 h; DNA damage induced by 5-fluorouridine; further: on the % scale 0 is the no-effect control and ±100 the full control effect; nearly all actives have a fitted effect of over 55% in size
#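 Cells (2,000 per well) received 5-fluorouridine plus test compound or DMSO and were incubated 16 hr at 37 °C, 5% CO2. Luciferase activity was read by luminescence 30 min after ONE-Glo addition; signal suppression marked inhibition of damage-induced ELG1 function.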
# Nrf2 inh – inhibitors of Nrf2 signaling; A549 ARE-Fluc reporter, luciferase luminescence, 18-24 h; Potency, µM (highest dose often 46 µM), for inactives: top-dose activity change, negative = inhibition, hits mostly inhibitors; hit rate 2.1% among 360,000; AID 504444; further: on the % scale 0 is the no-effect control and ±100 the full control effect; nearly all actives have a fitted effect of over 60% in size
#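 Nrf2 activity is the BugLite luminescence, read 15 min after reagent at room temperature, following CellTiter-Fluor cytotoxicity readout (30 min, 37C). Compound titrations were applied for 18-24 h to 5000 A549 ARE_Fluc cells/well in 5% FBS OPTI-MEM.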
# * marks the source's active call; other numbers are inactive results; ? = inconclusive; nt = no result given; ! = not active in a repeat; [ ] = dose if it differs, or a comment. Rows were chosen to be rich in hits. Some 3.7% of all compounds tested hit in one or more screens of this group. The call rests on the fitted dose curve; in most records, active means well fitted curve in the direction sought with a large enough effect; inconclusive means small, poorly fitted or top-dose-only effect, or another doubt; inactive means no such curve, though single readings can be large; an effect the other way counts as inactive or inconclusive. Potency means the concentration at half of the fitted maximal effect.
SMILES,A549 tox,Nrf2 ARE act,ELG1 DNA repair,Nrf2 inh
COc1ccc(CNC(=O)c2[nH]c(C)c(C(C)=O)c2C)cc1,-4%,4%,-16%,4%
COc1ccc(CCN2C(=O)N(c3cccc(C)c3)C(=O)C2CC(=O)Nc2ccccc2)cc1OC (stereo not drawn),3%,-1%,nt,-15%
O=C(N/N=C/c1sc(N2CCOCC2)nc1-c1ccccc1)c1ccc(O)cc1,-18%,3%,?,-8%
CCc1ccc(NC(=O)Cn2c(=O)c3cccn3c3ccccc32)cc1,4%,12%,30%,23µM*!
O=C(Nc1ccc(CN2CCS(=O)(=O)CC2)cc1)c1ccc(C(F)(F)F)cc1,-16%,0%,-10%,18µM*
COc1ccc(N(CC(=O)N2CCOCC2)S(C)(=O)=O)cc1,-3%,0%,-1%,-6%
N#Cc1nc(Nc2ccc(F)cc2)nc(NC2CCCC2)n1,-16%,nt,nt,-13%
CC(C)N(C)Cc1nnnn1CC(=O)NCCc1cccc(C(F)(F)F)c1,3%,0%,0%,1%
CCOc1cc(NC(=S)NCC2CCCO2)c(OCC)cc1NC(=O)c1ccccc1F (stereo not drawn),-8%,1%,23µM*,?
CC1(C)CC(=O)C(C2C3=C(CC(C)(C)CC3=O)Oc3c(Br)cc(Br)cc32)=C(O)C1 (stereo not drawn),?,0%,5%,23µM*
COC(=O)c1cccc(NC(=O)c2nn(C(C)C)c(=O)c3ccccc23)c1,8%,0%,5%,nt
Cc1ccc([C@@H]2CC=C(C(=O)O)[C@H](c3ccc(C(C)(C)C)cc3)N2S(=O)(=O)c2ccc(C)cc2)cc1,-23%,4%,?,18µM*
O=C(Nc1cccc(NC(=O)c2ccc(-c3cccc(Br)c3)o2)c1)c1ccco1,-6%,0%,9.2µM*,?
CC(=O)NC1CC2CCCC(C1)N2C(=O)Nc1ccc(Cl)cc1 (stereo not drawn),nt,0%,nt,nt
CNC(=S)/N=C/NOCc1ccc(Cl)cc1Cl,1%,0%,12µM*,?
COC(=O)C1=C(N)Oc2cc(C)n(CC3CCCO3)c(=O)c2C1c1ccc(Cl)c(Cl)c1 (stereo not drawn),-22%,0%,?,21µM*
CCOC(=O)N1CCC(Nc2c(N3CCN(c4cccc(C(F)(F)F)c4)CC3)c(=O)c2=O)CC1,3%,0%,18µM*,?
COc1ccc(/C=N/NC(=O)c2ccc(CSc3nc(C)cc(C)n3)cc2)cc1O,-25%,6%,-6%,21µM*
Cc1ccc(CNC(=O)CCCc2cn(C)c3ccccc23)cc1,1%,-1%,-13%,-4%
COc1cc(C(=O)NCC(c2cccs2)N2CCOCC2)ccc1OCc1ccccc1 (stereo not drawn),nt,2%,nt,nt
COc1cccc(N2CCN(C(=O)c3cccc(NC4=NC5CS(=O)(=O)CC5S4)c3)CC2)c1 (stereo not drawn),-1%,-2%,8%,14%
CC(=O)N1c2ccc(S(=O)(=O)NCC3CCC(C(=O)Nc4ccc(C)c(C)c4)CC3)cc2CC1C (stereo not drawn),-12%,5%,nt,21µM*
CCOc1cccc(/C=C/c2ccc3cccc(O)c3n2)c1OC,-3%,?,?,15%
COc1ccc(C/C(N)=N/n2cnnc2)cc1,-3%,0%,7%,4%
CCOc1ccc(CCNC(=O)c2nn(C)c3c2CS(=O)(=O)c2ccccc2-3)cc1,-1%,0%,?,?
SMILES,A549 tox,Nrf2 ARE act,ELG1 DNA repair,Nrf2 inh
O=C1c2ccccc2C(=O)C2OC12 (stereo not drawn),nt,nt,-7%,nt
Cc1cc(=O)oc2cc(NC(=O)c3ccccc3Cl)ccc12,-2%,5µM*,?,23%
COc1ccc(C2(O)CCN(CC(=O)Nc3nc(-c4ccccc4)cs3)CC2)cc1,?,-1%,23µM*,?
Cc1ccc2nc(N3CCN(Cc4nnnn4C4CCCC4)CC3)c(C#N)cc2c1,1%,-1%,?,23µM*
O=C(Nc1ccc(S(=O)(=O)N2CCCC2)cc1)c1cccs1,0%,2%,7%,-3%
CN(C(=O)Nc1ccc(Cl)cc1Cl)[C@H]1c2cc(Br)ccc2OC[C@H]1CO,-20%,-1%,21µM*,?
COc1cccc(C#CC2=CC(=O)C[C@H](c3ccc(F)cc3)C2)c1,nt,16µM*,nt,nt
CC(=O)Nc1cccc(NC(=O)c2ccco2)c1,-4%,9%,1%,3%
CC1Cc2ccccc2N1C(=O)COC(=O)c1ccc(N(C)C)cc1 (stereo not drawn),0%,3%,?,1%
CCCCN(CCCC)CC1OCc2ccccc2CO1,0%[1.84 µM],0%,?,5%
Cc1cc(C)c(S(=O)(=O)c2ccccc2)c(OC(=O)c2c(F)cccc2F)n1,-3%,0%,0%,?
COc1ccccc1CN1CC(C(=O)NCc2cc(F)ccc2C)CCC1=O (stereo not drawn),-5%,0%,?,?
COc1ccc(-c2noc(CSc3nc4ccccc4[nH]3)n2)cc1OC,-11%,1%,nt,21µM*
CCOc1cc(C(=O)OCC(=O)c2c(C)[nH]c3ccccc23)ccc1OCC(=O)N1CCOCC1,4%,0%,16µM*,-16%
CCOc1ccccc1CNC(=O)Cn1nc(C)c2c(C)n(-c3ccc(C)cc3)nc2c1=O,1%,9%,2.9µM*,9.2µM*
Cc1cc(Br)cn2c(Cc3ccccc3)c(-c3ccco3)nc12,nt,10µM*,nt,nt
CCOc1ccc(S(=O)(=O)Nc2ccc(F)cc2)c(C)c1C,-27%,3%,?,18µM*
O=S(=O)(Nc1cc(O)cc2cccnc12)c1ccc(Br)s1,-2%,nt,nt,14%
O=S(=O)(NCCc1c[nH]c2ccccc12)c1ccc(F)cc1,0%,0%,nt,6%
COc1ccc(N2C(c3ccsc3)=Cc3cc4c(cc3C2c2c[nH]c3ccccc23)OCO4)cc1 (stereo not drawn),nt,6%,nt,nt
Brc1ccc(-c2csc(/N=C/N3CCOCC3)n2)cc1,-17%,6%,?,?
COc1ccc2cc3cc(C(=O)NCc4ccc5c(c4)OCO5)oc3nc2c1,-4%,0%,-14%,?
COC(=O)c1ccc(-c2sc3nc(N4CCOCC4)c4c(c3c2N)CC(C)(C)OC4)o1,13%,0%,5.2µM*,4%
CCOc1ccccc1NC(=O)c1ccccc1-c1nc(-c2ccccc2OC)no1,4%,7%,18µM*,nt
CCOC(=O)C1CCCCN1C(=O)/C(=C/c1ccc(OC)cc1)c1ccc(OC)c(OC)c1 (stereo not drawn),-1%,0%,18µM*,2%
Cc1cccc(NC(=O)c2sc3nc(C)nc(N4CCOCC4)c3c2C)c1,nt,-1%,nt,nt
CCOC(=O)c1sc(-c2ccccc2)cc1NC(=O)Nc1ccc([N+](=O)[O-])cc1,13%,-1%,6.5µM*,10%
